# Laboratory results published in PubChem BioAssay (NCI).
# This is part of a sample that, as a whole, favours compounds with a hit. Of some 79,000 tested, about 15% had one in any assay. Unmarked numbers belong to inactive results. Activity calls are given as the source filed them. No stated cut-off is given here; in the data, active means growth inhibition above about 70%; inactive means the rest.
# Experiments:
# [1] = NCI Yeast Anticancer Drug Screen. Data for the rad52 strain (AID 147);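 further: 0% = growth of vehicle-treated control cultures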; conditions: S. cerevisiae rad52 mutant growth inhibition, active compounds read high
# How it was run: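 DNA repair-defective yeast; compound exposure; growth scored against vehicle controls.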
# [2] = NCI Yeast Anticancer Drug Screen. Data for the wt1 strain (AID 149);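 further: 0% = growth of vehicle-treated wt1 cultures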; conditions: S. cerevisiae wt1 strain (SPY 50644) growth inhibition, active compounds read high
# How it was run: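 Each compound is tested on wt1 yeast and the loss of growth versus vehicle gives the inhibition value.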
# [3] = NCI Yeast Anticancer Drug Screen. Data for the rad50EPP+ strain (AID 151);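 further: 0% = growth of vehicle-treated control cultures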; conditions: S. cerevisiae rad50 mutant strain, active compounds read high
# How it was run: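 rad50EPP+ yeast treated with test compounds. Readout: growth vs vehicle control.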
# [4] = NCI Yeast Anticancer Drug Screen. Data for the mgt1 strain (AID 153); conditions: S. cerevisiae mgt1 mutant growth inhibition, active compounds read high
# How it was run: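 Growth inhibition relative to vehicle controls was scored for the mgt1 yeast strain after compound exposure.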
# [5] = NCI Yeast Anticancer Drug Screen. Data for the rad50 strain (AID 155);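 further: 0% = growth of vehicle-only cultures of the same strain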; conditions: S. cerevisiae rad50 strain growth inhibition, active compounds read high
# How it was run: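 Vehicle-treated cultures provide the reference for the growth inhibition reported for compound-exposed, repair-deficient yeast.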
# [6] = NCI Yeast Anticancer Drug Screen. Data for the mec2-1 strain (AID 157); conditions: S. cerevisiae mec2-1 strain, active compounds read high
# How it was run: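 Growth inhibition is read against vehicle-treated controls after compound exposure of the mec2-1 yeast strain, which is defective in DNA damage repair or cell cycle control.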
# [7] = NCI Yeast Anticancer Drug Screen. Data for the sgs1 mgt1 strain (AID 161);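 further: 0% = growth of cultures given vehicle only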; conditions: S. cerevisiae sgs1 mgt1 strain, active compounds read high
# How it was run: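 This yeast growth screen uses a strain with defined DNA-repair lesions; compound-treated growth is compared with vehicle-treated growth.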
# [8] = NCI Yeast Anticancer Drug Screen. Data for the CLN2oe strain (AID 163);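 further: 0% = growth of vehicle-only control cultures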; conditions: S. cerevisiae CLN2oe strain, active compounds read high
# How it was run: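 Compound-treated yeast; growth vs vehicle ctrl = % inhibition. Genetically altered strain (cell-cycle control).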
# [9] = NCI Yeast Anticancer Drug Screen. Data for the cln2 rad14 strain (AID 165);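 further: 0% = growth equal to vehicle treated cultures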; conditions: S. cerevisiae cln2 rad14 strain, active compounds read high
# How it was run: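 Growth inhibition, relative to vehicle-treated controls, is the read-out. The test organism is a yeast strain with defined genetic alterations, cln2 rad14.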
# [10] = NCI Yeast Anticancer Drug Screen. Data for the bub3 strain (AID 167); conditions: S. cerevisiae bub3 mutant strain, active compounds read high
# How it was run: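 Mutant yeast screening strain plus compound; vehicle-treated cultures serve as the 0% inhibition reference.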
# [11] = NCI Yeast Anticancer Drug Screen. Data for the mlh1 strain (AID 171);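 further: 0% = growth of vehicle-treated control cultures of the same strain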; conditions: S. cerevisiae mlh1 strain growth inhibition, active compounds read high
# How it was run: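 Compounds are applied to a genetically altered yeast strain, and its growth is compared with that of vehicle-treated cultures to give percent inhibition.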
# [12] = NCI Yeast Anticancer Drug Screen. Data for the sgs1 strain (AID 173);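 further: 0% = growth of vehicle-only control cultures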; conditions: S. cerevisiae sgs1 mutant, active compounds read high
# How it was run: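 Compounds applied to genetically altered yeast; growth compared with vehicle-treated cultures to give % inhibition.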
# [13] = NCI Yeast Anticancer Drug Screen. Data for the mlh1 rad18 strain (AID 175); conditions: S. cerevisiae mlh1 rad18 strain growth inhibition, active compounds read high
# How it was run: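 Cells of a genetically altered yeast strain, deficient in DNA damage repair, were treated with compound. Their growth was then compared with that of vehicle-treated cultures to give inhibition.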
# [14] = NCI Yeast Anticancer Drug Screen. Data for the rad18 strain (AID 177); conditions: S. cerevisiae rad18 mutant growth inhibition, active compounds read high
# How it was run: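 Compounds are applied to a repair-deficient yeast strain, and growth is compared with that of vehicle-treated cultures to give percent inhibition.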
# [15] = at 5.0 µM (retest, dose inferred, filed as 0.5)
# [16] = at 50.0 µM (retest, dose inferred, filed as 5.0)
structure (smiles),measurement,setting,value
O=CNc1ccc2c(c1)C(=O)c1ccccc1-2,growth inhibition,[1]; at 1.2 µM,8%
same,growth inhibition,[1]; at 3.7 µM,15%
same,growth inhibition,[1]; at 11.0 µM,40%
same,growth inhibition,[1]; at 33.0 µM,94% (active)
same,growth inhibition,[1]; at 100.0 µM,97% (active)
same,growth inhibition,[2]; at 1.2 µM,-2%
same,growth inhibition,[2]; at 3.7 µM,-1%
same,growth inhibition,[2]; at 11.0 µM,8%
same,growth inhibition,[2]; at 33.0 µM,27%
same,growth inhibition,[2]; at 100.0 µM,85% (active)
same,growth inhibition,[3]; at 1.2 µM,5%
same,growth inhibition,[3]; at 3.7 µM,12%
same,growth inhibition,[3]; at 11.0 µM,26%
same,growth inhibition,[3]; at 33.0 µM,86% (active)
same,growth inhibition,[3]; at 100.0 µM,95% (active)
same,growth inhibition,[4]; at 1.2 µM,4%
same,growth inhibition,[4]; at 3.7 µM,5%
same,growth inhibition,[4]; at 11.0 µM,9%
same,growth inhibition,[4]; at 33.0 µM,47%
same,growth inhibition,[4]; at 100.0 µM,97% (active)
same,growth inhibition,[5]; at 1.2 µM,13%
same,growth inhibition,[5]; at 3.7 µM,22%
same,growth inhibition,[5]; [15],7%
same,growth inhibition,[5]; at 11.0 µM,37%
same,growth inhibition,[5]; at 33.0 µM,93% (active)
same,growth inhibition,[5]; [16],75% (active)
same,growth inhibition,[5]; at 50.0 µM,94.2% (active)
same,growth inhibition,[5]; at 100.0 µM,96% (active)
same,growth inhibition,[6]; at 1.2 µM,3%
same,growth inhibition,[6]; at 3.7 µM,4%
same,growth inhibition,[6]; [15],6%
same,growth inhibition,[6]; at 11.0 µM,3%
same,growth inhibition,[6]; at 33.0 µM,36%
same,growth inhibition,[6]; [16],37%
same,growth inhibition,[6]; at 50.0 µM,37.7%
same,growth inhibition,[6]; at 100.0 µM,95% (active)
same,growth inhibition,[7]; [15],5%
same,growth inhibition,[7]; [16],55%
same,growth inhibition,[7]; at 50.0 µM,19.3%
same,growth inhibition,[8]; at 1.2 µM,10%
same,growth inhibition,[8]; at 3.7 µM,10%
same,growth inhibition,[8]; at 11.0 µM,18%
same,growth inhibition,[8]; at 33.0 µM,37%
same,growth inhibition,[8]; at 100.0 µM,75% (active)
same,growth inhibition,[9]; [15],-15%
same,growth inhibition,[9]; [16],-5%
same,growth inhibition,[9]; at 50.0 µM,26.8%
same,growth inhibition,[10]; at 1.2 µM,9%
same,growth inhibition,[10]; at 3.7 µM,0%
same,growth inhibition,[10]; [15],-6%
same,growth inhibition,[10]; at 11.0 µM,16%
same,growth inhibition,[10]; at 33.0 µM,61%
same,growth inhibition,[10]; [16],66%
same,growth inhibition,[10]; at 50.0 µM,62.9%
same,growth inhibition,[10]; at 100.0 µM,87% (active)
same,growth inhibition,[11]; at 1.2 µM,3%
same,growth inhibition,[11]; at 3.7 µM,10%
same,growth inhibition,[11]; at 11.0 µM,16%
same,growth inhibition,[11]; at 33.0 µM,72% (active)
same,growth inhibition,[11]; at 100.0 µM,97% (active)
same,growth inhibition,[12]; at 1.2 µM,-2%
same,growth inhibition,[12]; at 3.7 µM,0%
same,growth inhibition,[12]; at 11.0 µM,6%
same,growth inhibition,[12]; at 33.0 µM,52%
same,growth inhibition,[12]; at 100.0 µM,94% (active)
same,growth inhibition,[13]; [15],4%
same,growth inhibition,[13]; [16],61%
same,growth inhibition,[13]; at 50.0 µM,69.5%
same,growth inhibition,[14]; at 1.2 µM,2%
same,growth inhibition,[14]; at 3.7 µM,3%
same,growth inhibition,[14]; at 11.0 µM,7%
same,growth inhibition,[14]; at 33.0 µM,52%
same,growth inhibition,[14]; at 100.0 µM,94% (active)
CN(C)Cc1cc(N=Nc2ccc(Cl)cc2)cc(CN(C)C)c1O,growth inhibition,[1]; at 1.2 µM,8%
same,growth inhibition,[1]; at 3.7 µM,8%
same,growth inhibition,[1]; at 11.0 µM,8%
same,growth inhibition,[1]; at 33.0 µM,16%
same,growth inhibition,[1]; at 100.0 µM,58%
same,growth inhibition,[2]; at 1.2 µM,5%
same,growth inhibition,[2]; at 3.7 µM,4%
same,growth inhibition,[2]; at 11.0 µM,8%
same,growth inhibition,[2]; at 33.0 µM,12%
same,growth inhibition,[2]; at 100.0 µM,63%
same,growth inhibition,[3]; at 1.2 µM,-3%
same,growth inhibition,[3]; at 3.7 µM,-1%
same,growth inhibition,[3]; at 11.0 µM,15%
same,growth inhibition,[3]; at 33.0 µM,43%
same,growth inhibition,[3]; at 100.0 µM,91% (active)
same,growth inhibition,[5]; at 1.2 µM,9%
same,growth inhibition,[5]; at 3.7 µM,7%
same,growth inhibition,[5]; [15],-15%
same,growth inhibition,[5]; at 11.0 µM,8%
same,growth inhibition,[5]; at 33.0 µM,10%
same,growth inhibition,[5]; [16],73% (active)
same,growth inhibition,[5]; at 50.0 µM,56.8%
same,growth inhibition,[5]; at 100.0 µM,25%
same,growth inhibition,[6]; at 1.2 µM,15%
same,growth inhibition,[6]; at 3.7 µM,17%
same,growth inhibition,[6]; [15],-5%
same,growth inhibition,[6]; at 11.0 µM,16%
same,growth inhibition,[6]; at 33.0 µM,14%
same,growth inhibition,[6]; [16],47%
same,growth inhibition,[6]; at 50.0 µM,88.9% (active)
